Assay outcomes as filed in PubChem BioAssay.
HP1b binding inh: inhibitors of HP1-beta chromodomain binding to methylated histone tails; Potency, µM (titrated, usually from 114 µM), for the others: at the highest dose activity change, negative = inhibition, most hits filed as inhibitors; P83916; AlphaScreen HP1-beta / biotin-H3K9me3 peptide binding; 390,000 compounds, 0.56% hits; AID 540317; further: nearly all actives have a fitted effect of over 70% in size
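Compound inhibition of the preformed complex between 50 nM HP1-beta and 50 nM biotinylated H3K9me3 peptide was read by AlphaScreen. Buffer was PBS pH 7.4 with 0.01% Tween-20. Incubations ran 30 min at room temperature, with 10 ug/mL donor/acceptor beads.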
BAZ2B block: inhibitors of human BAZ2B bromodomain | AlphaScreen BAZ2B-H3K14Ac peptide displacement | Potency, µM (series often up to 114 µM), for the others: top-dose activity change, negative = inhibition, hits mostly inhibitors | 360,000 compounds, 4.4% hits; further: on the % scale 0 is the no-effect control and ±100 the full control effect; nearly all actives have a fitted effect of over 60% in size
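In this displacement format the biotinylated H3(5-23) peptide acetylated at Lys14 serves as ligand at 50 nM, with BAZ2B at 50 nM in PBS pH 7.4 containing 0.01% Tween-20. Donor and acceptor beads are 10 ug/mL final.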
JMJD2A Tudor inh: inhibitors of human JMJD2A Tudor domain; O75164; AlphaScreen JMJD2A-Tudor / H3K4me3 peptide binding; Potency, µM (doses to about 114 µM), for the others: top-dose activity change, negative = inhibition, most hits filed as inhibitors; 390,000 compounds, 4.4% hits; AID 504339; further: on the % scale 0 is the no-effect control and ±100 the full control effect; nearly all actives have a fitted effect of over 50% in size
Target sequence (O75164 whole entry, looked up, the tested form may be a part): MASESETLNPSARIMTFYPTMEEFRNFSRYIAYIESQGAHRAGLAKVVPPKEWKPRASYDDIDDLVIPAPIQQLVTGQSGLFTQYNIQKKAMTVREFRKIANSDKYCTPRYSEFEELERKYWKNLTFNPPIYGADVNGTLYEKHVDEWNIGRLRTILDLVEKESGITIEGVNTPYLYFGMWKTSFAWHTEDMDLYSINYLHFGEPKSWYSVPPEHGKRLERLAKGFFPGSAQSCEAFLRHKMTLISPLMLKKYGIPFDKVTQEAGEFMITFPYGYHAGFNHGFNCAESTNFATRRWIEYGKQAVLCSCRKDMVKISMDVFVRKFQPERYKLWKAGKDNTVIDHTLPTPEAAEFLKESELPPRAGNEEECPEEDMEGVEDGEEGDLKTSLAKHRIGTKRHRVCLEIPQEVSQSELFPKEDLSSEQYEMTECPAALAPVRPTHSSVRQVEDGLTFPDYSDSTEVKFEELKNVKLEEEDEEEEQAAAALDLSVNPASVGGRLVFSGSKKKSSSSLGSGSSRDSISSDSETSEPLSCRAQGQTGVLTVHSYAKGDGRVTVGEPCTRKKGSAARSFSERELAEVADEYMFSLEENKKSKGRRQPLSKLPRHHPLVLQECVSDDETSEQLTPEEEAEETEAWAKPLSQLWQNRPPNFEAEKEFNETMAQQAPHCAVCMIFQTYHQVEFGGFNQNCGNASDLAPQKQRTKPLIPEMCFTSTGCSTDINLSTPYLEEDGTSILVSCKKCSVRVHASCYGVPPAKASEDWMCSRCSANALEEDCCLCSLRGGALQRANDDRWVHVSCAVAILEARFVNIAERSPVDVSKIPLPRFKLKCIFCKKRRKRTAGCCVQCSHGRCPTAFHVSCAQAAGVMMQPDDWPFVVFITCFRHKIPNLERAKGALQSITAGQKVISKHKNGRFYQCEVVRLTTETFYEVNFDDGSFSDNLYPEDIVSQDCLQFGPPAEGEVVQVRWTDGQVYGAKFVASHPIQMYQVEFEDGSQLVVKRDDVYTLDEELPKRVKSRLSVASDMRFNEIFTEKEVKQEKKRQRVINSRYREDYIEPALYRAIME
GLS inhibitor: glutaminase GLS (human) inhibition | O94925 | GLS enzymatic activity, qHTS titration | Potency, µM (titrated, usually from 45.5 µM), inactives show at the top dose activity change, negative = inhibition, usual class: inhibitors | 410,000 compounds, 0.21% hits; further: on the % scale 0 is the no-effect control and ±100 the full control effect
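Glutamate formation by hKGA was monitored fluorometrically using coupled glutamate oxidase, HRP and Amplex Red. Substrate was added as 1 mM L-glutamine solution; incubation was 30 min at RT after an initial read.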
G9a block: inhibitors of human histone lysine methyltransferase G9a; Potency, µM (titrated, usually from 102 µM), for the others: at the highest dose activity, negative = inhibition, usual class: inhibitors; G9a H3K9 monomethylation, AlphaScreen, 2 h; 350,000 compounds, 8.8% hits; Q96KQ7; further: on the % scale 0 is the no-effect control and ±100 the full control effect; nearly all actives have a fitted effect of over 75% in size
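Readings reflect AlphaScreen signal from monomethyl-H3K9 antibody detection. HMT at 20 nM; substrate b-H3K9 500 nM; cofactor SAM 20 uM; 2 h RT reaction; compounds tested as titrations in qHTS with 15 min preincubation.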
Starred values were filed as active, the others as inactive; ? = inconclusive; . = no result given; [ ] = another dose, or the depositor's remark. Sampled rows, rich in hits. Any-hit rate of the full collection: about 10%. The call rests on the fitted dose curve; in most records, active means well fitted curve in the direction sought with a large enough effect; inconclusive means small, poorly fitted or top-dose-only effect, or another doubt; inactive means no such curve, though single readings can be large; an effect the other way counts as inactive or inconclusive. Potency means the concentration at half of the fitted maximal effect.

SMILES	HP1b binding inh	BAZ2B block	JMJD2A Tudor inh	GLS inhibitor	G9a block
COc1cccc(-c2nn[nH]n2)c1O	27%	56µM*	?	4%	3.5µM*
O=C(COC(=O)c1ccc(O)cc1)Nc1ncc(Cl)cc1Cl	27%	79µM*	-8%	-1%	?
CCCCNC(=O)N(C)c1nc2ccccc2s1	46%	-4%	8%	19%	50µM*
Cc1c(CCC(=O)NCCc2ccccc2F)c(=O)oc2cc(O)ccc12	13%	-5%	-15%	43%	-5%[59 µM]
CCc1nnc(NS(=O)(=O)c2ccc(NC(=S)Nc3ccc(F)cc3)cc2)s1	13%	1%	-34%	-3%	-8%[59 µM]
Cc1ccccc1C(=O)NNC(=S)NC(=O)c1ccc(Cl)cc1Cl	8%	2%	-8%	0%	?
COC(=O)c1ccc(CS(=O)(=O)c2ccc(F)cc2)o1	54%	-26%	-17%	-2%	71µM*
O=C(O)CCn1nnc(-c2cccs2)n1	17%	79µM*	-13%	5%	?
Cc1ccc(N=Cc2sc(O)c3ccccc23)c(C)c1	-4%	14%	-6%	7%	8.9µM*
N#Cc1cccc(NS(=O)(=O)c2ccc3c(c2)CCC(=O)N3)c1	.	.	-4%	.	.
Cc1ccc(C(=O)CC(C(=O)O)n2cncn2)cc1 (stereo not given)	23%	0%	-18%	5%	.
O=c1ccc(NS(=O)(=O)c2ccccc2Cl)cn1Cc1ccc(Cl)c(Cl)c1	17%	56µM*	-25%	59%	28µM*
O=C(NCCCN1CCCC1=O)c1c(O)nc2sccn2c1=O	10%	-34%	35µM*	1%	-8%
CCC(C)(C)NC(=S)Nc1ccccc1C	33%	-16%	-16%	5%	10%
Cc1c(C(=O)NCC(c2ccco2)N(C)C)oc2c(Cl)cccc12 (stereo not given)	?	50µM*	?	4%	50µM*
CC(C)Cn1c(SCC(=O)N(C)c2c(N)n(Cc3ccccc3)c(=O)[nH]c2=O)nc2ccccc21	?	8%	-22%	1%	16µM*
O=C1c2ccccc2C(=O)N1c1ncccc1O	.	.	-19%	.	.
O=C(Nc1ccc2nc(-c3ccco3)[nH]c2c1)c1cccs1	17%	?	-16%	1%	14µM*
Cc1ccc(/C=N/NC(=O)CSc2nc3ccccc3[nH]2)o1	2%	?	-25%	-14%	45µM*
O=C(CNc1cccc(S(=O)(=O)N2CCCC2)c1)Nc1ccc(F)cc1F	12%	5%	-23%	3%	-10%
Brc1ccc(CN2CCN(c3ccccn3)CC2)s1	?	45µM*	7.9µM*	-1%	14µM*
Cc1cc2n(n1)SC(Nc1ccc(F)cc1)N2 (stereo not given)	-12%	2%	20µM*	12%	1.4µM*
CC1CCCC/C1=N/Nc1ccc([N+](=O)[O-])cc1[N+](=O)[O-] (stereo not given)	-60%	?	50µM*	9%	35µM*
N#Cc1c2n(c3c(=O)[nH]cnc13)CCCC2	15%	17%	-5%	0%	-1%
CCCCSc1nc(NCc2ccco2)c2c3c(sc2n1)COC(C)(C)C3	29%	-27%	-23%	10%	50µM*
SMILES	HP1b binding inh	BAZ2B block	JMJD2A Tudor inh	GLS inhibitor	G9a block
Cc1ccc(S(=O)(=O)c2nc(-c3cccc(C)c3)oc2N2CCCCC2)cc1	8%	-31%	-20%	-1%	?
C/C=C1\COC(C(=O)NCCCN2CCCC2=O)(C(F)(F)F)C=C1C=C(C)C (stereo not given)	41%	.	-15%	11%	.
COc1ccc(CSc2nnc(N)s2)cc1F	40%	-26%	-24%	-4%	45µM*
CC(=O)N1CC=CC1(C)C(=O)NCc1cc(F)cc(C(F)(F)F)c1 (stereo not given)	56%	-5%	0%	0%	40µM*
COc1ccccc1NC(=O)C(=O)NCCc1csc(-c2cccc(F)c2)n1	14%[57 µM]	1%	-6%	-10%	16%[59 µM]
CCOC(=O)[C@]12CCCC=C1N(Cc1cccc3ccccc13)C(=O)[C@H](CC(=O)N1CCCCC1)C2	.	.	.	-15%	.
C#CCOC(=O)CN1C(=O)c2cccc3cccc(c23)C1=O	40%	-5%	-13%	0%	-2%
CCCN1CCc2nc(N3CCN(CC)CC3)ncc2C1	13%	-17%	?	4%	?
CC1CN(C(=S)NC(=O)c2cccc([N+](=O)[O-])c2)CC(C)O1 (stereo not given)	21%	-26%	?	-5%	14µM*
CC(C)CNC(=O)CSc1nc2scc(-c3ccccc3)c2c(=O)[nH]1	18%	-24%	-17%	-2%	11µM*
O=C(/C=C/c1cccc([N+](=O)[O-])c1)Nc1cc(C(=O)O)cc(C(=O)O)c1	?	?	18µM*	?	?
Cc1ccc2nc(SC(Cc3cc(Cl)ccc3Cl)C(=O)O)[nH]c2c1 (stereo not given)	-8%	-4%	-5%	5%	5%[59 µM]
COC(=O)c1ccccc1NC(=O)c1cc(C)nc2c1c(C)nn2-c1ccc(C)cc1	42%	12%[57.1 µM]	4%	2%	3%[59 µM]
Cc1ccc(S(=O)(=O)N2CCN(CCC#N)CC2)cc1	45µM*	20µM*	3.5µM*	63%	7.1µM*
CN(C)S(=O)(=O)N(CC(=O)N(Cc1ccccc1)Cc1ccccc1)c1ccccc1	8%	56µM*	?	0%	-4%[59 µM]
O=C1NCC(O)=C1C=NCCO	4%	14%	-18%	10%	-7%
Cc1cccc(CSc2ccc(-c3ccco3)nn2)c1	26%	-38%	8%	-1%	-20%[59 µM]
Cc1ccc(CNS(=O)(=O)c2ccc(-n3cccn3)cc2)cc1	.	.	.	-2%	.
O=C(C[n+]1ccc(C(=O)N/N=C/c2ccc(Br)cc2)cc1)c1ccccc1	29%	-10%	-15%	1%	7.9µM*
Cc1cc(C)c2c(N)c(C(=O)Nc3c(C)n(C)n(-c4ccccc4)c3=O)sc2n1	26%	-5%	-12%	6%	.
C=CCn1c(SCC(=O)NCCC2=CCCCC2)nc2ccc(Cl)cc2c1=O	?	-2%	28µM*	13%	3%[59 µM]
CCn1ccc(C(=O)NC2C(=O)N3C(C(=O)O)=C(C)CSC23)n1 (stereo not given)	38%	?	-7%	0%	22µM*
CCc1c(C)sc(NC(=O)Cn2nc(C(F)(F)F)c3c2CCCC3)c1C#N	-10%	10%	4%	.	14µM*
COc1ccc(NC(=O)CSc2nc3ccccc3n2CC(=O)N(C)C2CCCCC2)cc1	28%	-19%	-6%	-2%	-2%[12.7 µM]
